# Bioassay records as filed in PubChem.
# HT1080-NT tox – kills 2HG-producing HT-1080-NT fibrosarcoma cells | Potency, µM (top dose mostly 46.1 µM), for inactives: at the highest dose activity, negative = less viability, most hits filed as cytotoxic | HT-1080-NT fibrosarcoma viability, CellTiter-Glo ATP luminescence, 48 h | 360,000 compounds, 1.6% hits | AID 686970;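 also: NT is the 2HG producing partner of a matched IDH1 knockdown line; potency is read from the fitted curve at half-maximal effect; 0% = DMSO-treated cells and -100% = media-only wells without cells; nearly all actives have a fitted effect of over 55% in size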
#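 750 cells/well, RPMI + 5% FBS; 2 h settle, compound pin-transfer, 48 h at 37 degrees C. CellTiter-Glo 10 min RT, luminescence. Normalized to DMSO and media-only wells.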
# DT40 TDP1 CPT – growth inhibition of DT40 Tdp1-/-;hTDP1 cells with camptothecin (screen for TDP1 inhibitors); chicken DT40 Tdp1-/-;hTDP1 cells + 20 nM CPT, ATP luminescence, 48 h; Potency, µM (top dose mostly 46.2 µM), inactives show at the top dose activity change, negative = growth inhibition, actives largely listed as inhibitors; 420,000 compounds, 12% hits; also: potency is read from the fitted curve at half-maximal effect; nearly all actives have a fitted effect of over 55% in size
#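 Cell growth measured by CellTiter-Glo luminescence after a minimum 48 h, 37 C compound exposure with 20 nM CPT in Tdp1-knockout DT40 cells stably expressing hTDP1, seeded 400/well; qHTS titration format.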
# IL1B secr inh – inhibitors of inflammasome signaling (IL-1 beta secretion); AID 743279; activity change, % at 57.5 µM; 360,000 compounds, 4.7% hits; THP-1 LPS/ATP IL-1B secretion, AlphaLISA, 16 h; hits give low values; in the data active = activity change below about -50%; inconclusive = mostly about -30% to -49%
#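 Secreted IL-1B measured by AlphaLISA bead assay after 16 h compound exposure of THP-1 cells; compounds (final up to 57.5 uM) added 1 h before LPS (250 ng/mL) and ATP (1.25 mM) stimulation; lower signal means less secretion.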
# ELG1 DNA repair – blocks ELG1-dependent DNA repair in HEK293T cells; Potency, µM (series often up to 46.1 µM), inactives show top-dose activity change, negative = inhibition, usual class: inhibitors; HEK293T ELG1-luciferase reporter, luminescence, 16 h; DNA damage induced by 5-fluorouridine; 330,000 compounds, 2.3% hits; also: potency is read from the fitted curve at half-maximal effect; nearly all actives have a fitted effect of over 55% in size
#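 DMSO vehicle served as the neutral condition. Each well held 2,000 cells given 5-fluorouridine plus compound; after 16 hr at 37 °C/5% CO2, ONE-Glo was added and luciferase measured 30 min later.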
# HT1080 IDH1KD tx – HT-1080 IDH1 knockdown cell toxicity (counter line); HT-1080 IDH1 knockdown viability, ATP luminescence, 48 h; Potency, µM (titrated, usually from 46.1 µM), without a hit: top-dose activity, negative = toxicity, usual class: cytotoxic; 360,000 compounds, 2% hits;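 also: potency is read from the fitted curve at half-maximal effect; 0% = DMSO wells and -100% = cell-free medium wells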
#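 Knockdown cells (IDH1KD HT-1080) received compounds 2 h after plating at 750 cells/well and were kept 48 h at 37 °C in 5% FBS RPMI. A CellTiter-Glo luminescence read gave % activity for curve fitting.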
# DT40 TDP1 no CPT – qHTS for Inhibitors of human tyrosyl-DNA phosphodiesterase 1 (TDP1): qHTS in cells in absence of CPT; DT40 Tdp1-/- hTDP1 cells, no CPT, ATP luminescence, 48 h; Potency, µM (titrated, usually from 46.2 µM), for inactives: at the top dose activity change, negative = growth inhibition, most hits filed as inhibitors; 420,000 compounds, 15% hits; AID 686978, 2013; also: potency is read from the fitted curve at half-maximal effect; nearly all actives have a fitted effect of over 55% in size
#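 DT40 Tdp1-/-;hTDP1 cells, no CPT (DMSO vehicle only), 400 cells/well; compounds pin-transferred; ≥48 hr, 37 °C; CellTiter-Glo 30 min RT dark, luminescence read.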
# * marks the source's active call; other numbers are inactive results; ? = inconclusive; nt = no result given; [ ] = another dose, or the depositor's remark. The list is not random: actives were taken first. Their share in the collection is about 19%. Unless noted, calls follow the shape of the dose curve; as a rule, active = well fitted curve in the direction sought with a large enough effect; inconclusive = small, poorly fitted or top-dose-only effect, or another doubt; inactive = no such curve, though single readings can be large; an effect the other way counts as inactive or inconclusive. Unless noted, % is scaled to controls: 0 for no effect and ±100 for the full control effect.
SMILES,HT1080-NT tox,DT40 TDP1 CPT,IL1B secr inh,ELG1 DNA repair,HT1080 IDH1KD tx,DT40 TDP1 no CPT
COc1cccc(CCn2c(N)cc(=O)[nH]c2=S)c1OC,6%,?,nt,nt,28%,?
COc1ccc(CNC(=S)Nc2cccc(C)c2)cc1,8%,-3%,2,-9%,2%,?
Cc1ccc(CNC(=O)c2cc(-c3ccccc3C)nn2CC2CC(c3cccnc3)=NO2)cc1 (stereo not given),4%,?,-5,?,4%,21µM*
Cc1onc(-c2ccccc2Cl)c1C(=O)NC1CCCCCC1,-1%,26µM*,11,-7%,-10%,16µM*
Cc1nn(C)cc1/C=N/NC(=O)Cn1nnc(N)n1,2%,6%,6,10%,6%,3%
CCCC(=O)NC(c1ccc(OC)cc1)c1ccc2cccnc2c1O (stereo not given),-28%,2.3µM*,106,?,?,2.6µM*
CCOC(=O)C(C)Oc1c(C(=O)OC)sc2ncccc12 (stereo not given),3%,14%,20,-3%,1%,-1%
COc1cc(-c2nnc3n2N=C(c2ccccc2)CS3)cc(OC)c1OC,2.1µM*,1.5µM*,17,9.2µM*,1.2µM*,1.5µM*
CCOC(=O)c1sc(NC(=O)c2ccc(Br)o2)cc1C,0%,?,?,?,-24%,16µM*
COCCNC(=O)Cn1nc(C)c2c(C)n(-c3ccc(C)cc3)nc2c1=O,nt,-4%,nt,nt,nt,-13%
Cc1onc(-c2ccccc2Cl)c1C(=O)Oc1cc(F)cc(F)c1,nt,-16%,nt,nt,nt,-9%
CC1=NN(C(=O)c2ccoc2C)C(O)(C(F)(F)F)C1 (stereo not given),14%,2.9µM*,-2,?,3%,2.3µM*
COC(=O)c1ccc(NC(=O)CCc2c(C)nn(-c3ccc(N4CCOCC4)nn3)c2C)cc1,nt,-14%,nt,nt,nt,-28%
Cc1ccc2nc(SCC(=O)Nc3cc(C(F)(F)F)ccc3N3CCOCC3)[nH]c2c1,?,0.82µM*,29,-16%,1µM*,0.82µM*
CCc1cccc(C)c1N1C(=O)CC(C)(C)CC1=O,2%,-21%,0,-2%,1%,-22%
CN(N=O)C(=O)N[C@H]1C(O)OC(CO)[C@@H](O)[C@H]1O (stereo not given in full),nt,-22%,nt,nt,nt,-8%
O=C(Nc1ccccc1N1CCOCC1)c1ccc([N+](=O)[O-])s1,?,16µM*,31,?,?,16µM*
Cc1cccc2cc3c(NC(=O)c4ccccn4)nn(C)c3nc12,?,?,37,4%,?,9.2µM*
CCNc1nc(NC(C)C)nc(SCCOc2ccc(C)cc2)n1,?,16µM*,-22,11%,?,23µM*
COc1ccccc1N1CCN(CC(=O)Nc2ccccc2C(=O)NCCc2ccccc2)CC1,2%[9.24 µM],15µM*,14,?,1%,16µM*
COc1ccc(CN(C(=O)c2ccco2)c2ccc(C)c(C)c2)cc1,?,?,23,-16%,21µM*,?
O=C(O)c1ccccc1C=NNc1ccccn1,8%,0%,-2,nt,10%,0%
CCCCNC(=O)c1nc(-c2cccnc2)oc1-c1ccc(OC(F)(F)F)cc1,12%,26%,18,nt,-4%,5%
Cc1cc(C)nc(SC2CC(=O)N(c3ccc(Br)cc3)C2=O)n1 (stereo not given),-5%,?,29,3%,-11%,?
COc1cccc(/C=C2\SC(N3CCCC(C)C3)=NC2=O)c1OC (stereo not given),-15%,?,-15,?,-21%,?
SMILES,HT1080-NT tox,DT40 TDP1 CPT,IL1B secr inh,ELG1 DNA repair,HT1080 IDH1KD tx,DT40 TDP1 no CPT
N#Cc1ccc(Cl)cc1NC(=O)COC(=O)[C@H](CCC(N)=O)NC(=O)c1ccc(F)cc1,1%,-2%,5,14%,-2%,-20%
COc1ccc(OC)c(C2=Nn3c(nnc3-c3cc(OC)c(OC)c(OC)c3)SC2)c1,?,21µM*,0,?,?,16µM*
COCCCn1c(=N)c(C(=O)NC2CCCC2)cc2c(=O)n3cccc(C)c3nc21,nt,?,nt,nt,nt,23µM*
COc1cc(-c2cc(C(=O)NCCc3ccc(S(N)(=O)=O)cc3)c3ccccc3n2)cc(OC)c1OC,-1%,4.1µM*,-52*,4.1µM*,-4%,3.3µM*
COc1ccc(C(c2nnnn2Cc2ccccc2)N2CCN(C(=O)c3ccco3)CC2)cc1 (stereo not given),4%,-21%,-8,1%,-2%,?
C[C@@H]1CN([C@H](C)CO)C(=O)CCCn2nncc2CO[C@H]1CN(C)Cc1cccnc1,-9%,7%,5,nt,0%,-28%
CN(CC(=O)Nc1ccc(Cl)c(S(=O)(=O)N2CCOCC2)c1)C(=O)c1ccc(C#N)cc1,0%,-3%,15,?,1%,26%
COc1ccc(-n2nc(C(=O)NCC(=O)N3CC(C)CC(C)C3)c3ccccc3c2=O)cc1 (stereo not given),0%,-23%,-7,13µM*,-17%,?
CC(C)Cc1ccc(S(=O)(=O)N2CCN(Cc3noc(CCC(=O)N4CCCCC4)n3)CC2)cc1,nt,?,nt,nt,nt,21µM*
COc1ccc(N2CCN(c3oc(-c4ccc(OC)c(OC)c4)nc3C#N)CC2)cc1,8%,?,-7,2%,3%,18µM*
CCc1cccc(C)c1NC(=S)NCCc1c(C)[nH]c2ccc(C)cc12,-12%,10µM*,53,-25%,-20%,21µM*
Cc1ccc(N2CCN(C(C(=O)Nc3c(C)cccc3C)c3ccccc3OC(F)(F)F)CC2)cc1 (stereo not given),-27%,?,-22,nt,-19%,?
COc1ccc2oc(C(=O)N3CCN(S(=O)(=O)c4c(C)c(C)cc(C)c4C)CC3)c(C)c2c1,0%,?,20,nt,2%,?
Cc1cc(C(=O)NCc2nc(-c3cccc(NC(=O)c4cc(C)oc4C)c3)oc2C)nc(C)n1,nt,-15%[9.04 µM],nt,nt,nt,21µM*
